# The source holds several records for some structures; these can differ, active in one and inactive in another. Activity calls are given as the source filed them. Rule for the calls: active = hit-call score of the fitted dose curve at least 0.9, where 1 is the maximum; inactive = score below 0.9.
# Read-out: catalase (CAT), CAT (gene 847)
# Assay: LTEA_HepaRG_CAT: Life Technologies and Expression Analysis (LTEA) Assay for catalase (CAT) using HepaRG (AID 2283452);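 for AC50: TaqMan qRT-PCR signal normalized to ACTB GAPDH and POLR2A housekeeping genes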
# Settings: mRNA level, 48 h; actives raise or lower the signal
# Description: LTEA_HepaRG is a cell based, multiplexed-readout assay that uses HepaRG, a human liver cell line, with measurements taken at 48 hours after chemical dosing on a 96-well plate.LTEA_HepaRG_CAT is one of 102 assay component(s) measured in the LTEA HepaRG cell culture assay. It is a marker of Oxidative Stress.Data from the assay component LTEA_HepaRG_CAT was analyzed into 1 endpoint. This assay endpoint, LTEA_HepaRG_CAT, was analyzed with bidirectional fitting relative to DMSO as the negative control and baseline of activity. Using a type of inducible reporter, measures of mRNA induction for gain or loss-of-signal activity can be used to understand regulation of transcription factor activity. To generalize the intended target to other relatable targets, this assay endpoint is annotated to the catalase intended target family, where the subfamily is oxidative stress.
# A total of 1060 chemcials from the ToxCast library were tested in eight-point concentration-response experiments. Cell culture and cytotoxicity assays were conducted at Thermo Fisher Scientific's Custom Services facility (Madison, WI). A single lot of human HepaRG cells (Thermo Fisher Scientific, Frederick, MD) was used for the cell culture experiments. 96-well format collagen type I coated plates of human HepaRG cells were prepared using established methods. Briefly, cryopreserved HepaRG cells were thawed, plated at a density of approximately 100,000 cells/well in HepaRG Thaw, Plate, and General Purpose media (HPRG770, Thermo Fisher Scientific), and incubated for 48 hours. 0.5% DMSO was selected as vehicle control to balance the requisite need of DMSO in HepaRG cultures to maintain differentiation (for example, baseline metabolism, proportions of hepatocytes vs. cholangiocytes), while enabling further hepatic receptor pathway activation (for example, PXR and CAR) in response to chemical exposure. 48 hours after plating, the culture medium was replaced with HepaRG Serum-Free Incudtion Media. Cells were exposed to each test chemical in duplicate and maintained in CO2 incubators for another 48 hours. Chemical plates were thawed to room temperature and 200x concentrations of treatment groups were prepared. 8-point conentration-reponse curves were made with the highest exposure at 100 uM, followed by half-log dilutions, all in 0.5% DMSO. Each test plate contained variouse controls, induction positive controls (1mM phenobarbital), cytotoxicity positive controls ([…] aflatoxin B1), vehicle controls (0.5% DMSO), and total lysis controls (0.5% DMSO). Cell morphology images were taken using an Essen IncuCyte FLR automated microscope, with six 96-well plates imaged in about 24 minutes. Images were captured and exported and JPEG files. Spent culture media was transfered to black-well plates for the LDH assay, and remaining media was sorted at -80 C for later use. Cells were treated with RLT buffer and frozen until shipped for gene expression analysis. Total RNA was isolated from the cell suspension in 75 uL of Buffer RLT (Qiagen, Germantown, MD 20874) by Quintiles/Expression Analysis (Durham, NC) using a custom isolation procedure. Total RNA from each plate well was transferred to a preamplification plate. Fluidigm's 96.96 Dynamic ArrayTM (Fluidigm, Amsterdam, the Netherlands) technology was used for gene expression analyses by quantitative reverse transcription polymerase chain reaction (qRT-PCR, performed by Quintiles/Expression Analysis, Durham, NC)89. Standard TaqManTM Assays (Applied Biosystems/ThermoFisher Scientific, Foster City, CA) were used to assess the expression of 93 genes selected based on their selectivity and sensitivity to important hepatic receptors known to be modulated by environmental chemicals; importance in human hepatocyte functionality; and hepatotoxicity. […]
SMILES,AC50,outcome
CCCN(CCOc1c(Cl)cc(Cl)cc1Cl)C(=O)n1ccnc1,32.1 µM (active),
O=[N+]([O-])/N=C1\NCCN1Cc1ccc(Cl)nc1,39.8 µM (active),
COP(=S)(OC)Oc1ccc([N+](=O)[O-])cc1,,inactive
O=C(O)C(F)(F)C(F)(F)C(F)(F)C(F)(F)C(F)(F)C(F)(F)C(F)(F)F,23.3 µM (active),inactive
N#Cc1c(Cl)c(Cl)c(Cl)c(C#N)c1Cl,65.7 µM (active),
CC(C)(C)C(O)C(Oc1ccc(Cl)cc1)n1cncn1 (stereo not given),,inactive
O=S(=O)(O)C(F)(F)C(F)(F)C(F)(F)C(F)(F)C(F)(F)C(F)(F)C(F)(F)C(F)(F)F,84 µM (active),inactive
OCCOc1ccccc1,,inactive
CNC(=O)Oc1ccccc1OC(C)C,,inactive
CC1(c2ccc(Oc3ccccc3)cc2)OC(=O)N(Nc2ccccc2)C1=O (stereo not given),12.7 µM (active),
COP(=S)(OC)Oc1ccc(SC)c(C)c1,,inactive
COP(=O)(OC)OC=C(Cl)Cl,,inactive
CC1(C)C(C=C(Cl)Cl)C1C(=O)OC(C#N)c1ccc(F)c(Oc2ccccc2)c1 (stereo not given),,inactive
CNC(=O)/C=C(\C)OP(=O)(OC)OC,,inactive
CN1CSC(=S)N(C)C1,,inactive
Cc1[nH]c(=O)n(C(C)(C)C)c(=O)c1Cl,,inactive
CCC(C)(C)C(=O)OC1=C(c2ccc(Cl)cc2Cl)C(=O)OC12CCCCC2,,inactive
CCc1ccc(C(=O)NN(C(=O)c2cc(C)cc(C)c2)C(C)(C)C)cc1,,inactive
Oc1ccc(Cl)cc1Cc1ccccc1,,inactive

SMILES,AC50,outcome
O=C(NC(=O)c1c(F)cccc1F)Nc1ccc(OC(F)(F)C(F)OC(F)(F)F)c(Cl)c1 (stereo not given),,inactive
CCCN(CCC)c1c([N+](=O)[O-])cc(C(F)(F)F)cc1[N+](=O)[O-],,inactive
CNC(=O)CSP(=S)(OC)OC,,inactive
O=C(Nc1ccccc1)Nc1cnns1,50 µM (active),
C#CCN1C(=O)COc2cc(F)c(N3C(=O)C4=C(CCCC4)C3=O)cc21,,inactive
COc1nn(CSP(=S)(OC)OC)c(=O)s1,,inactive
Oc1cc(Cl)ccc1Oc1ccc(Cl)cc1Cl,90.2 µM (active),inactive
CC(C)OC(=O)Nc1cccc(Cl)c1,,inactive
CCOC1Oc2ccc(OS(C)(=O)=O)cc2C1(C)C (stereo not given),74.1 µM (active),
CC(C)(C)C(O)/C(=C\c1ccc(Cl)cc1Cl)n1cncn1 (stereo not given),27.3 µM (active),
O=C(O)CCCOc1ccc(Cl)cc1Cl,,inactive
CNC(=O)Oc1cccc(N=CN(C)C)c1,,inactive
CCN(CC)C(=O)SCc1ccc(Cl)cc1,,inactive
Clc1ccccc1-c1nnc(-c2ccccc2Cl)nn1,,inactive
ClC1C(Cl)C(Cl)C(Cl)C(Cl)C1Cl (stereo not given),,inactive
C[C@H]1[C@H](c2ccc(Cl)cc2)SC(=O)N1C(=O)NC1CCCCC1,66.2 µM (active),
O=C1c2ccccc2C(=O)N1SC(Cl)(Cl)Cl,,inactive
O=[N+]([O-])c1c(Cl)c(Cl)c(Cl)c(Cl)c1Cl,,inactive

# Source: PubChem BioAssay (EPA / NIEHS)
